From PubChem BioAssay AID1159580 (chemical genetic matrix, 2015)
Out of some 5,500 compounds screened, about 2,000 (36%) were called active. About 18% were inconclusive and are not listed. No stated cut-off is given here; in the data, active means normalized growth mostly below about 0.91 (no sharp cut-off); inconclusive means no clear call, values can overlap the other calls; inactive means mostly above about 0.92. The list shows a part of the results.

Experiment: chemical genetic growth profiling, strain panel (AID 1159580);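 further: tested at 20 µM; growth read once vehicle control cultures reached saturation at 30 °C; 1 = growth at the plate median or of vehicle wells; lower values mean less growth of the strain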
Details: growth OD
[1] = S. cerevisiae deletion strains, locus YDL101C, strain DUN1, active compounds read low
[2] = S. cerevisiae deletion strains, locus YHR030C, strain SLT2, active compounds read low

Measured: normalized growth

O=C(Nc1ccccc1)N1CCN(C(c2ccccc2)c2ccccc2)CC1
inactive: S. cerevisiae deletion strains, locus YAL013W, strain DEP1, active compounds read low 0.988 | S. cerevisiae deletion strains, locus YBR229C, strain ROT2, active compounds read low 0.992 | [1] 0.994 | S. cerevisiae deletion strains, locus YDL134C, strain PPH21, active compounds read low 1.01 | S. cerevisiae deletion strains, locus YDR150W, strain NUM1, active compounds read low 1 | S. cerevisiae deletion strains, locus YEL061C, strain CIN8, active compounds read low 0.997 | S. cerevisiae deletion strains, locus YGR078C, strain PAC10, active compounds read low 1 | S. cerevisiae deletion strains, locus YGR229C, strain SMI1, active compounds read low 1 | [2] 0.963 | S. cerevisiae deletion strains, locus YHR087W, strain rtc3, active compounds read low 0.993 | S. cerevisiae deletion strains, locus YJL187C, strain SWE1, active compounds read low 1.01 | S. cerevisiae deletion strains, locus YJR043C, strain POL32, active compounds read low 0.978 | S. cerevisiae deletion strains, locus YJR075W, strain HOC1, active compounds read low 1.02 | S. cerevisiae deletion strains, locus YKL190W, strain CNB1, active compounds read low 0.989 | S. cerevisiae deletion strains, locus YLR039C, strain RIC1, active compounds read low 0.992 | S. cerevisiae deletion strains, locus YLR058C, strain SHM2 (second series), active compounds read low 0.991 | S. cerevisiae deletion strains, locus YLR085C, strain ARP6, active compounds read low 1.06 | S. cerevisiae deletion strains, locus YLR262C, strain YPT6, active compounds read low 0.985 | S. cerevisiae deletion strains, locus YML094W, strain GIM5, active compounds read low 1.04 | S. cerevisiae deletion strains, locus YMR219W, strain ESC1, active compounds read low 1.01 | S. cerevisiae deletion strains, locus YMR263W, strain SAP30, active compounds read low 0.989 | S. cerevisiae deletion strains, locus YNL153C, strain GIM3, active compounds read low 0.994 | S. cerevisiae deletion strains, locus YNL298W, strain CLA4 (second series), active compounds read low 0.966 | S. cerevisiae deletion strains, locus YNL322C, strain KRE1, active compounds read low 1 | S. cerevisiae deletion strains, locus YNR030W, strain Alg12, active compounds read low 0.986 | S. cerevisiae deletion strains, locus YPL055C, strain LGE1, active compounds read low 1.08 | S. cerevisiae deletion strains, locus YPL241C, strain CIN2, active compounds read low 1.03 | S. cerevisiae deletion strains, locus YPR135W, strain CTF4, active compounds read low 0.902 | S. cerevisiae strains, strain wild type, active compounds read low 0.973

O=C(Nc1cc2ccccc2s1)N1CCN(Cc2c(F)cccc2Cl)CC1
active: S. cerevisiae deletion strains, locus YLR113W, strain HOG1, active compounds read low 0.853
inactive: S. cerevisiae deletion strains, locus YAR019C, strain CDC15, active compounds read low 0.994 | S. cerevisiae deletion strains, locus YBL105C, strain PKC1, active compounds read low 0.974 | S. cerevisiae deletion strains, locus YBR135W, strain CKS1, active compounds read low 0.986 | S. cerevisiae deletion strains, locus YBR136W, strain MEC1, active compounds read low 0.973 | S. cerevisiae deletion strains, locus YBR160W, strain CDC28, active compounds read low 0.972 | S. cerevisiae deletion strains, locus YDL017W, strain CDC7, active compounds read low 0.983 | S. cerevisiae deletion strains, locus YDL028C, strain MPS1, active compounds read low 0.988 | [1] 0.982 | S. cerevisiae deletion strains, locus YDL108W, strain KIN28, active compounds read low 0.989 | S. cerevisiae deletion strains, locus YDL132W, strain cdc53, active compounds read low 0.983 | S. cerevisiae deletion strains, locus YDL214C, strain PRR2, active compounds read low 0.938 | S. cerevisiae deletion strains, locus YDR052C, strain DBF4, active compounds read low 0.986 | S. cerevisiae deletion strains, locus YDR054C, strain cdc34, active compounds read low 0.968 | S. cerevisiae deletion strains, locus YDR226W, strain ADK1, active compounds read low 0.979 | S. cerevisiae deletion strains, locus YDR477W, strain SNF1, active compounds read low 0.943 | S. cerevisiae deletion strains, locus YER123W, strain YCK3, active compounds read low 0.946 | S. cerevisiae deletion strains, locus YER133W, strain GLC7, active compounds read low 0.95 | S. cerevisiae deletion strains, locus YFL009W, strain cdc4, active compounds read low 0.981 | S. cerevisiae deletion strains, locus YFL029C, strain CAK1, active compounds read low 0.984 | S. cerevisiae deletion strains, locus YFR003C, strain YPI1, active compounds read low 0.983 | S. cerevisiae deletion strains, locus YFR019W, strain FAB1, active compounds read low 0.958 | S. cerevisiae deletion strains, locus YFR028C, strain CDC14, active compounds read low 0.988 | S. cerevisiae deletion strains, locus YGR040W, strain KSS1, active compounds read low 0.925 | S. cerevisiae deletion strains, locus YGR052W, strain FMP48, active compounds read low 0.986 | S. cerevisiae deletion strains, locus YGR092W, strain DBF2, active compounds read low 0.972 | [2] 0.938 | S. cerevisiae deletion strains, locus YHR079C, strain IRE1, active compounds read low 0.934 | S. cerevisiae deletion strains, locus YHR082C, strain KSP1, active compounds read low 0.982 | S. cerevisiae deletion strains, locus YHR205W, strain SCH9, active compounds read low 0.972 | S. cerevisiae deletion strains, locus YIL147C, strain SLN1, active compounds read low 0.982 | S. cerevisiae deletion strains, locus YJL095W, strain BCK1, active compounds read low 0.927 | S. cerevisiae deletion strains, locus YJL128C, strain PBS2, active compounds read low 0.965 | S. cerevisiae deletion strains, locus YJL157C, strain FAR1, active compounds read low 0.913 | S. cerevisiae deletion strains, locus YJR016C, strain ILV3, active compounds read low 0.997 | S. cerevisiae deletion strains, locus YJR066W, strain TOR1 (second series), active compounds read low 0.904 | S. cerevisiae deletion strains, locus YJR066W, strain TOR1, active compounds read low 0.979 | S. cerevisiae deletion strains, locus YKL048C, strain ELM1, active compounds read low 0.983 | S. cerevisiae deletion strains, locus YKL067W, strain YNK1, active compounds read low 0.946 | S. cerevisiae deletion strains, locus YKL101W, strain HSL1, active compounds read low 0.918 | S. cerevisiae deletion strains, locus YKL193C, strain SDS22, active compounds read low 0.986 | S. cerevisiae deletion strains, locus YKL203C, strain TOR2, active compounds read low 0.975 | S. cerevisiae deletion strains, locus YLR133W, strain CKI1, active compounds read low 0.928 | S. cerevisiae deletion strains, locus YLR403W, strain SFP1, active compounds read low 0.906 | S. cerevisiae deletion strains, locus YML070W, strain DAK1, active compounds read low 0.915 | S. cerevisiae deletion strains, locus YMR001C, strain CDC5, active compounds read low 0.984 | S. cerevisiae deletion strains, locus YMR205C, strain PFK2 (second series), active compounds read low 0.95 | S. cerevisiae deletion strains, locus YMR277W, strain FCP1, active compounds read low 0.983 | S. cerevisiae deletion strains, locus YNL006W, strain LST8, active compounds read low 0.989 | S. cerevisiae deletion strains, locus YNL020C, strain ARK1, active compounds read low 0.928 | S. cerevisiae deletion strains, locus YNL161W, strain CBK1, active compounds read low 0.988 | S. cerevisiae deletion strains, locus YNL183C, strain NPR1, active compounds read low 0.944 | S. cerevisiae deletion strains, locus YNL207W, strain RIO2, active compounds read low 0.976 | S. cerevisiae deletion strains, locus YNL222W, strain SSU72, active compounds read low 0.988 | S. cerevisiae deletion strains, locus YNL307C, strain MCK1 (second series), active compounds read low 0.961 | S. cerevisiae deletion strains, locus YOL078W, strain AVO1, active compounds read low 0.982 | S. cerevisiae deletion strains, locus YOL136C, strain PFK27, active compounds read low 0.911 | S. cerevisiae deletion strains, locus YOR061W, strain CKA2, active compounds read low 0.952 | S. cerevisiae deletion strains, locus YOR119C, strain RIO1, active compounds read low 0.993 | S. cerevisiae deletion strains, locus YOR231W, strain MKK1, active compounds read low 0.877 | S. cerevisiae deletion strains, locus YOR329C, strain SCD5, active compounds read low 0.972 | S. cerevisiae deletion strains, locus YPL031C, strain PHO85, active compounds read low 0.942 | S. cerevisiae deletion strains, locus YPL153C, strain RAD53, active compounds read low 0.917 | S. cerevisiae deletion strains, locus YPL204W, strain HRR25, active compounds read low 0.915 | S. cerevisiae deletion strains, locus YPL209C, strain IPL1, active compounds read low 0.976 | S. cerevisiae deletion strains, locus YPL256C, strain CLN2, active compounds read low 0.888 | S. cerevisiae deletion strains, locus YPR025C, strain CCL1, active compounds read low 0.986 | S. cerevisiae deletion strains, locus YPR106W, strain ISR1, active compounds read low 0.962 | S. cerevisiae deletion strains, locus YPR111W, strain DBF20, active compounds read low 0.962 | S. cerevisiae deletion strains, strain NNK1, active compounds read low 0.972 | S. cerevisiae deletion strains, strain TSCII, active compounds read low 0.986
